Assay results reported in the supplement of paper PMC4840960.
Where a name gives a salt, the structure may show the parent alone.

Test system: E18 rat cortical neuron-glia co-culture
Experiment: fiber score / MBP score (myelination specific beyond OL differentiation) (ratio); higher = more myelination-specific MBP alignment
Conditions: 5 µM; treatment time: 8 days (DIV5-DIV13)
Summary of the method: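 Papain-dissociated primary E18 rat cortical co-cultures, plated at 20,000 cells/well on poly-d-lysine/laminin 96-well plates, were exposed to library compounds at 1 or 5 µM in myelination medium between DIV5 and DIV13. Following fixation in 4 % paraformaldehyde, cultures were stained for MBP, Olig2 and DAPI, and four 10X fields per well were analysed in duplicate wells. Values are the ratio of fiber score (continuous MBP fiber length per Olig2+ nucleus) to MBP score (thresholded MBP area × intensity per Olig2+ nucleus).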

Going from COc1ccc2c(c1)[C@]13CCCC[C@@H]1[C@H](C2)N(C)CC3 [Dextromethorphan] to CN1CC[C@]23CCCC[C@H]2[C@H]1Cc1ccc(O)cc13 [Levorphanol], the “fiber score / MBP score” value falls from 0.893 to 0.735.

First: NC1=NC(=O)C(c2ccccc2)O1 (centres undefined) [Pemoline]
Second: O[C@@H]1CCCC[C@H]1N1CCC(c2ccccc2)CC1 (racemic) [Vesamicol]
The “fiber score / MBP score” value of the first is higher: 0.845 for the first, 0.361 for the second.

Going from CCCC(C)(COC(N)=O)COC(=O)NC(C)C (centres undefined) [Carisoprodol] to CCN(CC)CCOC(=O)C(O)(c1ccccc1)c1ccccc1 [Benactyzine], the “fiber score / MBP score” value rises from 0.796 to 1.2.

Compared with Cc1nnc2n1-c1ccc(Cl)cc1C(c1ccccc1)=NC2 [Alprazolam], CN1CC[C@]2(c3cccc(O)c3)Cc3nc4ccccc4cc3C[C@H]2C1 is lower in “fiber score / MBP score” value: 0.823 for the first, 0.822 for the second.

Compared with CN1[C@@H]2C[C@@H](OC(=O)[C@H](CO)c3ccccc3)C[C@H]1[C@@H]1O[C@@H]12 [Scopolamine hydrobromide], COc1cc2c(cc1OC)[C@@]13CCN4CC5=CCO[C@H]6CC(=O)N2[C@H]1[C@H]6[C@H]5C[C@H]43 [Brucine] is lower in “fiber score / MBP score” value: 0.821 for the first, 0.692 for the second.

Going from COc1ccc2[nH]cc(CCN)c2c1 [5-Methoxytryptamine] to COc1ccc(C(CN(C)C)C2(O)CCCCC2)cc1 (centres undefined) [Venlafaxine], the “fiber score / MBP score” value rises from 0.737 to 1.02.

First: C[C@]12CC[C@H](O)CC1=CC[C@@H]1[C@@H]2CC[C@]2(C)C(=O)CC[C@@H]12 [Dehydroepiandrosterone]
Second: C=CCN1CC[C@]23c4c5ccc(O)c4O[C@H]2C(=O)CC[C@@]3(O)[C@H]1C5 [Naloxone]
The “fiber score / MBP score” value of the first is lower: 0.965 for the first, 1.09 for the second.
